Records with an inconclusive call do not appear. The source made the active and inactive calls.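 The calls were made as follows, unless noted: active = viability at or below 10% of carrier control in both of two separate runs; inconclusive = viability at or below 10% in only one of the two runs; inactive = the rest.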
Key:
[1] = Her2 expression decrease, cell viability multiplex – SKBR3 breast tumor cells, AlphaScreen, ATP viability, primary screen (AID 461;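 active = Her2 level under about 52% in both replicate screens, with viability over 70% of control, limit read from the data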;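 as to Her2 level: lower value means less Her2 protein in the cells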;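 as to viability: percent of carrier control wells set as 100% viability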); settings: SKBR3 Her2 protein level, 18-24 h, measured here: SKBR3 viability, ATP luminescence, at 10 µM
[2] = target: Receptor tyrosine-protein kinase erbB-2 (Homo sapiens) (UniProt P04626); experiment: as above; settings: 18-24 h, at 10 µM, stronger effect = lower value
[3] = reduced viability of SK-BR-3 breast cancer cells – cell-based, 24 h, human, pilot screen (AID 572); settings: SK-BR-3 viability, CellTiter-Glo luminescence, at 10 µM, stronger effect = lower value;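 also: compound exposure lasted between 18 and 24 h rather than exactly 24 h; 100% = carrier-treated control wells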
[4] = HUVEC growth inhibition – cell-based, human, primary screen (AID 575;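 active = viability at or below 30% in both replicate assays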;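 also: 100% = median of untreated cell wells with 0.1% DMSO on each plate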); settings: HUVEC proliferation, CellTiter-Glo luminescence, 72 h; at 10 µM; stronger effect = lower value
[5] = H69AR cell proliferation blockers – human, duplicate replicates, primary screen (AID 580;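 active = viability at or under a set limit in both replicates, limit being median viability minus 3 SD, cut at about 48% in these data, passing the limit was not always enough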;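 also: 100% = mean luminescence of untreated wells and 0% = no signal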); settings: H69AR lung tumor cells viability, ATP luminescence, 72 h; at 10 µM; stronger effect = lower value
[6] = MRP1 drug-resistance reversers in H69AR cells – cell-based, doxorubicin co-treatment, pilot screen (AID 601;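 active = viability loss from added drug above about 55%, and viability with drug at most 40%, in both replicates, limit read from the data, passing the limit was not always enough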); settings: CellTiter-Glo, 72 h, at 10 µM; for differential viability (reversal): stronger effect = higher value
[7] = yeast transport mutant growth inhibition pilot in 384-well plates, post-Golgi transport modulator project (AID 636; in the data active = inhibition above about 31%); settings: absorbance 615 nm, about 18 h, stronger effect = higher value
[8] = growth suppression of yeast trafficking mutant, preliminary HTS, modulators of trafficking downstream of Golgi apparatus project, 1536-format plate, OD 615 nm (AID 637; in the data active = inhibition above about 30%); settings: yeast transport mutant growth, absorbance 615 nm, 18 h; stronger effect = higher value
[9] = S. cerevisiae growth inhibition in permissive medium (OD615), pilot counter-assay for S. cerevisiae lifespan shortening project, permissive growth control (AID 705;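 active = growth inhibition above 25% in both replicates, a cutoff set 3 SD above the mean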); settings: OD615, 24 h, at 10 µM, stronger effect = higher value
[10] = S. cerevisiae growth inhibition in restrictive medium, OD615, pilot screen, restrictive growth control, yeast lifespan reduction project (AID 706;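 active = growth inhibition above a set limit, 3 SD over mean compound inhibition, in both replicates, cut at about 43% in these data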;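 also: modified DeaD lifespan yeast strain shifted to restrictive glucose medium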); settings: OD615, 48 h, at 10 µM, stronger effect = higher value
[11] = doxorubicin toxicity protection in MRP-1 cells – H69AR cells, CellTiter-Glo, duplicate, MRP-1 activator project, pilot screen (AID 807;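 active = viability increase at or above a cutoff of the median across tested compounds plus 3 SD, cut at about 8.5% in these data, passing the limit was not always enough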;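 also: compound pretreatment 18-22 h then 72 h combined with doxorubicin; 0% = doxorubicin alone and 100% = vehicle without doxorubicin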); settings: H69AR viability with doxorubicin, CellTiter-Glo luminescence; at 10 µM; stronger effect = higher value
[12] = viability of HCT116 without oncogenic beta-catenin – human colon tumor cells, pilot screen (AID 823;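 active = cell viability at or below a set limit in both duplicate runs, the limit being the all-compound median minus 4 SD, cut at about 23% in these data, passing the limit was not always enough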;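 also: 0% = wells killed by 20 µM Hyamine and 100% = untreated DMSO cell wells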); settings: HCT116 beta-catenin knockout viability, CellTiter-Glo, 60 h; at 10 µM; stronger effect = lower value
[13] = viability of PTEN-null HCT116 cells – cell-based, HCT116 clonal line, CellTiter-Glo, pilot screen (AID 824;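 active = viability at or below 27.92% in each of two runs, the all-compound median minus 4 SD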;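 also: 0% = 20 µM Hyamine control and 100% = vehicle cell control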); settings: HCT116 PTEN-deleted viability, 60 h, at 10 µM, stronger effect = lower value
[14] = RAM pathway blockade in budding yeast – dse1pr::URA3 reporter, 5-FOA selection, pilot screen (AID 869;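 active = inhibition over a set limit, the all-compound mean plus 3 SD, in both replicate runs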;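 also: 0% = DMSO wells with no growth and 100% = 10 µM 1-NA-PP1 with full growth; RAM network block rescues cells from 5-FOA so hits raise OD615 growth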); settings: S. cerevisiae dse1pr::URA3 5-FOA growth, OD615, 2 d; at 10 µM; stronger effect = higher value; strain carries analog-sensitive mutant Cbk1 kinase
[15] = RAM signaling pathway blockade in yeast – S. cerevisiae, Pdr1DBD-CYC8 efflux-inhibited sensitized strain, primary screen (AID 1298;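 active = RAM network inhibition above 8.4% in each of two replicates, 3 SD over the compound average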;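 also: 0% = DMSO untreated cells without growth and 100% = 10 µM 1-NA-PP1 full growth; higher means more yeast growth rescued from 5-FOA killing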); settings: S. cerevisiae cbk1-as DSE1-URA3 strain, 5-FOA growth OD615, 2 d; at 50 µM; stronger effect = higher value
[16] = H69AR cells + 2 uM doxorubicin, measured here: viability with 2 uM doxorubicin, stronger effect = lower value
[17] = H69AR cells, compound alone cytotoxicity

Receptor tyrosine-protein kinase erbB-2 (Homo sapiens), sequence (P04626 whole entry, looked up): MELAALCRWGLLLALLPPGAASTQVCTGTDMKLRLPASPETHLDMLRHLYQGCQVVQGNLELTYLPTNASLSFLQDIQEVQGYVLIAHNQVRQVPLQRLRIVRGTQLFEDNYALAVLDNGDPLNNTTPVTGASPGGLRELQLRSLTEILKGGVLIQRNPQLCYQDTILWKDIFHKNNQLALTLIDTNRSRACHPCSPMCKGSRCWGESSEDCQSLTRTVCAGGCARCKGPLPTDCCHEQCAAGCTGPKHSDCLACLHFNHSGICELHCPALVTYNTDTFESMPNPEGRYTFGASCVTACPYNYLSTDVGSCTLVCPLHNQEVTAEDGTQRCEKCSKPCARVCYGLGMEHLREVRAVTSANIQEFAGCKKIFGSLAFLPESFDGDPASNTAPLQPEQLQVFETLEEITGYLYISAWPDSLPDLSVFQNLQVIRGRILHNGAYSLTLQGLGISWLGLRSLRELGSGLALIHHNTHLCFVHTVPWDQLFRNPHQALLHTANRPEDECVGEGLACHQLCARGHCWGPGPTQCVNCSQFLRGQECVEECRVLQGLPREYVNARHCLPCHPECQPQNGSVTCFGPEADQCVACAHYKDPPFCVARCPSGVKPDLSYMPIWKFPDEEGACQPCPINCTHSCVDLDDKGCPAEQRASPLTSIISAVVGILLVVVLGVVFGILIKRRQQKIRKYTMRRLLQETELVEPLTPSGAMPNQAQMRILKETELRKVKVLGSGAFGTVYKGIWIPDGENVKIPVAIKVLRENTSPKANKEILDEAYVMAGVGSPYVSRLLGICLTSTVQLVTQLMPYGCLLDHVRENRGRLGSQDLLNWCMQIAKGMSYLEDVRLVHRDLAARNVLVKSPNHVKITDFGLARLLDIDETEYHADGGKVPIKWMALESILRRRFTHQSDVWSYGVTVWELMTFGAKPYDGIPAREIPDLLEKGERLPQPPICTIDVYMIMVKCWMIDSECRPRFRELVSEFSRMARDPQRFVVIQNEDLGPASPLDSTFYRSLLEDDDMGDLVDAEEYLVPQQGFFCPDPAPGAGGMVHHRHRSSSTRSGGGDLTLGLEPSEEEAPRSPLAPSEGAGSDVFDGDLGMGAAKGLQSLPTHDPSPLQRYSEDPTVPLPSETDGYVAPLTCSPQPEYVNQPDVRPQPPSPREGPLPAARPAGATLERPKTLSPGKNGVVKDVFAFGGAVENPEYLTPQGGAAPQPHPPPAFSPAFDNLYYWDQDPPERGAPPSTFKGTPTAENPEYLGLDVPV

SMILES | viability [1] | Her2 level [2] | viability [3] | viability [4] | viability [5] | differential viability (reversal) ([6]; H69AR cells + 2 uM doxorubicin) | viability [6, 16] | viability [6, 17] | inhibition [7] | inhibition [8] | growth inhibition [9] | growth inhibition [10] | viability increase [11] | viability [12] | viability [13] | inhibition [14] | RAM network inhibition [15]
CCOc1ccccc1NC(=O)CC1Nc2cc(C)c(C)cc2NC1=O (stereo not given) | 80.5% | 82% (inactive) | 80.5% (inactive) | 68.7% (inactive) | 59.2% (inactive) | -25.8% (inactive) | 85% | 59.2% | -1.67% (inactive) | -5.5% (inactive) | -16.7% (inactive) | -12.1% (inactive) | -5.9% (inactive) | 77.5% (inactive) | 77.8% (inactive) | 0.04% (inactive) | 5.85% (inactive)
COc1ccc(Cl)cc1S(=O)(=O)N1CCN(c2ccc(F)cc2)CC1 | 80% | 82% (inactive) | 80% (inactive) | 90.1% (inactive) | 75.8% (inactive) | -11.6% (inactive) | 87.4% | 75.8% | 4.23% (inactive) | 12.7% (inactive) | -13% (inactive) | -15.5% (inactive) | -2.08% (inactive) | 82.4% (inactive) | 89.7% (inactive) | -0.355% (inactive) | 1.85% (inactive)
CC1CCc2nn(CC(=O)NCCN3CCOCC3)cc2C1 (stereo not given) | 101% | 113% (inactive) | 101% (inactive) | 98.6% (inactive) | 89.4% (inactive) | -8.26% (inactive) | 97.7% | 89.4% | -2.44% (inactive) | -2.33% (inactive) | 2.41% (inactive) | 6.26% (inactive) | 0.93% (inactive) | 108% (inactive) | 101% (inactive) | 0.965% (inactive) | 4.43% (inactive)
CC1CCC(NC(=O)Cn2ncc3ccccc32)CC1 (stereo not given) | 106% | 108% (inactive) | 106% (inactive) | 107% (inactive) | 95.5% (inactive) | 7.93% (inactive) | 87.6% | 95.5% | -3.47% (inactive) | -8% (inactive) | -9.46% (inactive) | 1.29% (inactive) | -0.27% (inactive) | 97.9% (inactive) | 100% (inactive) | 1.21% (inactive) | 1.78% (inactive)
CC(=O)c1cc2c(cc1NC(=O)CN1CCN(C(=O)c3ccco3)CC1)OCO2 | 90% | 120% (inactive) | 90% (inactive) | 92.5% (inactive) | 86.3% (inactive) | -3.21% (inactive) | 89.5% | 86.3% | -5.47% (inactive) | -3.5% (inactive) | 0.565% (inactive) | -17.1% (inactive) | -3.21% (inactive) | 98.2% (inactive) | 97% (inactive) | 2.79% (inactive) | 0.37% (inactive)
Cc1c(NC(=O)C2CCCCN2S(=O)(=O)c2ccc(Cl)cc2)c(=O)n(-c2ccccc2)n1C (stereo not given) | 112% | 120% (inactive) | 112% (inactive) | 90.1% (inactive) | 91.3% (inactive) | -6.92% (inactive) | 98.2% | 91.3% | -3.47% (inactive) | -1% (inactive) | -2.56% (inactive) | -1.4% (inactive) | -1.13% (inactive) | 96.9% (inactive) | 103% (inactive) | 0.76% (inactive) | -0.87% (inactive)
Cc1ccc(C)c(C(=O)CC2(O)C(=O)N(C)c3ccccc32)c1 (stereo not given) | 112% | 113% (inactive) | 112% (inactive) | 105% (inactive) | 92.2% (inactive) | 10.1% (inactive) | 82.1% | 92.2% | -4.68% (inactive) | -1.5% (inactive) | -8.69% (inactive) | -12.9% (inactive) | -0.65% (inactive) | 107% (inactive) | 97.2% (inactive) | 3.41% (inactive) | -0.11% (inactive)
CCN1C(=O)c2cccc3c(NC(=O)c4ccc(S(=O)(=O)N(C)C)cc4)ccc1c23 | 86% | 95.5% (inactive) | 86% (inactive) | 53.6% (inactive) | 65.9% (inactive) | -3.87% (inactive) | 69.8% | 65.9% | 1.79% (inactive) | -7.17% (inactive) | -11.7% (inactive) | -15.2% (inactive) | -5.59% (inactive) | 73.5% (inactive) | 75.8% (inactive) | 0.195% (inactive) | 3.52% (inactive)
Cc1c(C)c2ccc(OC3CCCCC3=O)cc2oc1=O (stereo not given) | 100% | 112% (inactive) | 100% (inactive) | 82.6% (inactive) | 85.8% (inactive) | 10.4% (inactive) | 75.4% | 85.8% | -1.92% (inactive) | -2.67% (inactive) | -16.6% (inactive) | -7.25% (inactive) | 0.57% (inactive) | 104% (inactive) | 101% (inactive) | 0.48% (inactive) | 1.93% (inactive)
O=P(O)(CN1CCCCCC1)CN1CCCCCC1 | 93% | 97.5% (inactive) | 93% (inactive) | 96.6% (inactive) | 107% (inactive) | 7.6% (inactive) | 99.2% | 107% | -2.84% (inactive) | -0.82% (inactive) | -16.8% (inactive) | -8.96% (inactive) | 1.45% (inactive) | 98.3% (inactive) | 105% (inactive) | 0.24% (inactive) | 4.85% (inactive)

From PubChem BioAssay
